Inconclusive results are not listed. The source made the active and inactive calls. Calls come from the whole dose curve; as a rule, active = well fitted inhibition curve with a large enough effect; inconclusive = small, poorly fitted or top-dose-only effect; inactive = flat fitted curve, though single readings scatter.
Columns and labels:
CRL-7250 = normal cell line; assay: Cytotoxic Profiling of Annotated Libraries Using Quantitative High-Throughput Screening (AID 1296008); details: Five cell lines viability, CellTiter-Glo ATP luminescence, 48-72 h; max response: hits give low values; for max response: % is set by controls: 0 for no effect and ±100 for the full control effect
Summary of the method: (§1)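 Cells exposed to compounds for 48 or 72 hr at 37 degrees Celsius. Viability read as ATP-coupled luminescence with CellTiter-Glo after 10 min at room temperature.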

HEK293 = assay: as above; details: Five cell lines viability, CellTiter-Glo ATP luminescence, 48-72 h; max response: hits give low values
Summary of the method: as §1

HaCat [1] = assay: as above; details: Five cell lines viability, CellTiter-Glo ATP luminescence, 48-72 h; max response: hits give low values
Summary of the method: as §1

KB-3-1 = assay: as above; details: Five cell lines viability, CellTiter-Glo ATP luminescence, 48-72 h; max response: hits give low values
Summary of the method: as §1

NIH3T3 = assay: as above; details: Five cell lines viability, CellTiter-Glo ATP luminescence, 48-72 h; max response: hits give low values
Summary of the method: as §1

HACAT [2] = assay: qHTS assay to identify novel small-molecules to repurpose for Merkel cell carcinoma treatment (AID 1296009); details: MCC and control cell lines, CellTiter-Glo viability, 72 h; at 44.8 µM (top of the series) unless noted
Summary of the method: (§2)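 Cells were treated for 72 hr at 37 degree celsius with compounds in 8- or 11-point dose response. Viability was read by CellTiter-Glo luminescence, normalized to no-cell (cytotoxicity) and DMSO controls.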

HEK293T = assay: as above; details: MCC and control cell lines, CellTiter-Glo viability, 72 h; series mostly up to 44.8 µM
Summary of the method: as §2
Note: nearly all actives have a fitted effect of over 60% in size.

C=C1CCC[C@]2(C)C[C@]3(O)OC(=O)C(C)=C3C[C@@H]12
inactive: outcome (CRL-7250) | outcome (HEK293) | outcome (HaCat [1]) | outcome (KB-3-1) | outcome (NIH3T3) | outcome (HACAT [2]) | Potency (HEK293T)

COc1cc(/C=C/c2cc(O)cc(O[C@@H]3O[C@H](CO)[C@@H](O)[C@H](O)[C@H]3O)c2)ccc1O
inactive: max response (CRL-7250) 2.61% | outcome (HEK293) | outcome (HaCat [1]) | max response (KB-3-1) 4.08% | outcome (NIH3T3) | outcome (HACAT [2]) inactive [at 17.4 µM] | Potency (HEK293T)

O=C(CCCCc1ccc2ccccc2c1)C(F)(F)F
inactive: max response (CRL-7250) 3.49% | outcome (HEK293) | outcome (HaCat [1]) | max response (KB-3-1) 2.37% | outcome (NIH3T3) | outcome (HACAT [2]) inactive [at 92 µM] | Potency (HEK293T)

Cc1nnc(C(C)C)n1C1CC2CCC(C1)N2CCC(NC(=O)C1CCC(F)(F)CC1)c1ccccc1 (stereo unspecified)
inactive: max response (CRL-7250) -10.9% | outcome (HEK293) | outcome (HaCat [1]) | max response (KB-3-1) 8.02% | max response (NIH3T3) -0.909% | outcome (HACAT [2]) | Potency (HEK293T)

CCOC(=O)c1c(C)nn(-c2cccc([N+](=O)[O-])c2)c1C
inactive: max response (CRL-7250) -7.75% | outcome (HEK293) | outcome (HaCat [1]) | max response (KB-3-1) 0.772% | max response (NIH3T3) 3.21% | outcome (HACAT [2]) | Potency (HEK293T)

COC(=O)C1C(CC(C)=O)C=CC(O)C12Oc1cc(C)cc(O)c1C2=O (stereo unspecified)
inactive: max response (CRL-7250) -4.03% | outcome (HEK293) | outcome (HaCat [1]) | max response (KB-3-1) 4.45% | max response (NIH3T3) 3.58% | outcome (HACAT [2]) | Potency (HEK293T)

COC(=O)C1C(c2ccc(O)cc2)C(C(=O)OC)C1c1ccc(O)cc1 (stereo unspecified)
inactive: max response (CRL-7250) -3.45% | outcome (HEK293) | outcome (HaCat [1]) | outcome (KB-3-1) | outcome (NIH3T3) | outcome (HACAT [2]) | Potency (HEK293T)

C=C[C@](C)(CC/C=C(\C)C(=O)O)O[C@@H]1OC[C@H](O)[C@H](O)[C@H]1O
inactive: max response (CRL-7250) -0.0118% | outcome (HEK293) | outcome (HaCat [1]) | max response (KB-3-1) 3.33% | max response (NIH3T3) 2.21% | outcome (HACAT [2]) | Potency (HEK293T)

COc1ccc2cc(OCC3(C(=O)O)CN(C(=O)c4ccc(F)cc4)C3)ccc2c1
inactive: outcome (CRL-7250) | outcome (HEK293) | outcome (HaCat [1]) | max response (KB-3-1) 1.45% | outcome (NIH3T3) | outcome (HACAT [2]) | Potency (HEK293T)

CC[C@H]1OC(=O)[C@H](C)[C@@H](OC2C[C@@](C)(OC)[C@@H](O)[C@H](C)O2)[C@H](C)[C@@H](OC2O[C@H](C)C[C@H](NC)[C@H]2O)[C@](C)(O)C[C@@H](C)CN(C)[C@H](C)[C@@H](O)[C@]1(C)O (stereo partly specified)
inactive: outcome (CRL-7250) | outcome (HEK293) | outcome (HaCat [1]) | max response (KB-3-1) -2.3% | max response (NIH3T3) -0.0862% | outcome (HACAT [2]) | Potency (HEK293T)

C[C@]1(O)CC[C@@H]2C(C(=O)O)=CO[C@@H](O[C@@H]3O[C@H](COC(=O)c4ccc(O)cc4)[C@@H](O)[C@H](O)[C@H]3O)[C@@H]21
inactive: max response (CRL-7250) 2.99% | outcome (HEK293) | outcome (HaCat [1]) | max response (KB-3-1) 9.39% | max response (NIH3T3) 2.95% | outcome (HACAT [2]) inactive [at 17.4 µM] | Potency (HEK293T)

NCCCC[C@H](NC(=O)[C@@H]1Cc2ccccc2CN1C(=O)CCC(=O)c1ccccc1)C(=O)NCC(c1ccccc1)c1ccccc1
inactive: outcome (CRL-7250) | outcome (HEK293) | outcome (HaCat [1]) | outcome (KB-3-1) | max response (NIH3T3) 3.99% | outcome (HACAT [2]) | Potency (HEK293T)

CNC(=O)Nc1ccc(OC)c(NC(=O)NC(=O)c2cc(F)c(F)cc2Cl)c1
inactive: max response (CRL-7250) -5.98% | outcome (HEK293) | outcome (HaCat [1]) | max response (KB-3-1) 0.332% | outcome (NIH3T3) | outcome (HACAT [2]) | Potency (HEK293T)

C=C[C@@]1(C)CC(=O)C2[C@](C)(O1)[C@@H](OC(C)=O)[C@@H](O)[C@H]1C(C)(C)CCC[C@]21C (stereo partly specified)
inactive: max response (CRL-7250) -2.88% | outcome (HEK293) | outcome (HaCat [1]) | max response (KB-3-1) 7.42% | outcome (NIH3T3) | outcome (HACAT [2]) inactive [at 9.27 µM] | outcome (HEK293T) inactive [at 9.27 µM]

COc1cc(O[C@@H]2O[C@H](CO)[C@@H](O)[C@H](O)[C@H]2O)c(CCC(=O)OC[C@H]2O[C@@H](Oc3cc(OC)c(C4OC(=O)C(C)(O)C4O)cc3CCC(=O)O)[C@H](O)[C@@H](O)[C@@H]2O)cc1C1OC(=O)C(C)(O)C1O (stereo partly specified)
inactive: max response (CRL-7250) 1.01% | outcome (HEK293) | outcome (HaCat [1]) | max response (KB-3-1) 9.44% | max response (NIH3T3) -2.47% | outcome (HACAT [2]) inactive [at 9.27 µM] | outcome (HEK293T) inactive [at 9.27 µM]

CCC(C)/C=C(C)/C=C/C1=CC2=C(Cl)C(=O)C(C)(OC(C)=O)C(=O)C2=CN1C1CCCCN(C(CCC(N)=O)C(=O)O)C1=O (stereo unspecified)
inactive: outcome (CRL-7250) | outcome (HEK293) | outcome (HaCat [1]) | outcome (KB-3-1) | max response (NIH3T3) -1.04% | outcome (HACAT [2]) inactive [at 17.4 µM] | Potency (HEK293T)

C/C1=C\C[C@H](O[C@@H]2O[C@H](CO)[C@@H](O)[C@H](O)[C@H]2O)/C(C)=C/[C@H]2OC(=O)[C@H](C)[C@@H]2CC1
inactive: max response (CRL-7250) -3.83% | outcome (HEK293) | outcome (HaCat [1]) | max response (KB-3-1) 8.78% | outcome (NIH3T3) | outcome (HACAT [2]) inactive [at 17.4 µM] | Potency (HEK293T)

CC12CC34C=CC(=O)C(C)(CCC(=O)O)C3C(CC1C4)O2 (stereo unspecified)
inactive: outcome (CRL-7250) | outcome (HEK293) | outcome (HaCat [1]) | max response (KB-3-1) 5.48% | outcome (NIH3T3) | outcome (HACAT [2]) | Potency (HEK293T)

Source: PubChem BioAssay (NCATS)
